# Article PMC7862700, “An all-to-all approach to the identification of sequence-specific readers for epigenetic DNA modifications on cytosine”
# How the values were obtained:
# Assay in all cases: DAPPL (digital affinity profiling via proximity ligation, sequencing); 10 mM Tris-HCl pH 7.5, 50 mM NaCl, 1 mM DTT, 4% glycerol, room temperature, 30 min; GST-TFs on glutathione beads, 16-mer random dsDNA library, 0.1% formaldehyde crosslink after washing; high values mean tight binding
# FLI1 = target: T1, FLI1 (Homo sapiens, UniProt Q01543 1-452); details: protein: recombinant; tags: N-terminal GST; dsDNA, one strand shown
# T1 sequence: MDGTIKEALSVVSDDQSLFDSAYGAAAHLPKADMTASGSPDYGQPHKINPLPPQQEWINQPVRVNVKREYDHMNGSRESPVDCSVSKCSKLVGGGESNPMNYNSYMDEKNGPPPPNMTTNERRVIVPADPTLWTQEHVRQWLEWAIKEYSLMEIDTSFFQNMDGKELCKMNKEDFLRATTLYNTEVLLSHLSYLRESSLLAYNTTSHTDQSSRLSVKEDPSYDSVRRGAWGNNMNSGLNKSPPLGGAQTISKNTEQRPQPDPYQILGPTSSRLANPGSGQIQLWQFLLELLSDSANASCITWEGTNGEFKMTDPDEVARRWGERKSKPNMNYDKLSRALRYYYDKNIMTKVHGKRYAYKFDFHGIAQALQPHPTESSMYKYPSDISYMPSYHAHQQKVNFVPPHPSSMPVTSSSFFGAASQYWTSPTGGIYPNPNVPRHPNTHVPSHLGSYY
# In short: (§1)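 The binding signal reported is, for every hexamer, its read frequency for a factor over its read frequency for the tag-only sample. Reads came from pools of yeast-expressed, GST-fused human transcription factors on glutathione beads, barcoded with DNA and mixed with that sample, which were incubated with 200 nmole of a random double-stranded 16-mer DNA library in Tris/NaCl/DTT/glycerol buffer at room temperature for 30 min. After washing, the pools were crosslinked with 0.1% formaldehyde, proximity-ligated with BsaI/T4 ligase for 1 h at 37 °C, PCR-amplified and sequenced on an Illumina NextSeq500.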
# ELK1 = target: T2, ELK1 (Homo sapiens, UniProt P19419 1-428); details: protein: recombinant; tags: N-terminal GST; dsDNA, one strand shown
# T2 sequence: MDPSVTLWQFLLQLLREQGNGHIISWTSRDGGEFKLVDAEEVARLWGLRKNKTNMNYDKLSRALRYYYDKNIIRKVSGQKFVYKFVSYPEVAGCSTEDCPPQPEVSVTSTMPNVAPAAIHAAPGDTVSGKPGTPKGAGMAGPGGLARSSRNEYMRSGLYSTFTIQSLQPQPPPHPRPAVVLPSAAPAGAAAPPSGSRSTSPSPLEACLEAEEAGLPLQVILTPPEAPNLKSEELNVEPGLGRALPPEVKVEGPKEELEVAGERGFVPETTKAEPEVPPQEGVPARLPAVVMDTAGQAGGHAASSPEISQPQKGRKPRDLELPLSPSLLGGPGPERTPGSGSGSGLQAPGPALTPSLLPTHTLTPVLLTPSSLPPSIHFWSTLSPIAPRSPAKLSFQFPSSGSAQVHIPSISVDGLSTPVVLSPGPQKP
# In short: as §1
# GABPA = target: T3, GABPA (Homo sapiens, UniProt Q06546 1-454); details: protein: recombinant; tags: N-terminal GST; dsDNA, one strand shown
# T3 sequence: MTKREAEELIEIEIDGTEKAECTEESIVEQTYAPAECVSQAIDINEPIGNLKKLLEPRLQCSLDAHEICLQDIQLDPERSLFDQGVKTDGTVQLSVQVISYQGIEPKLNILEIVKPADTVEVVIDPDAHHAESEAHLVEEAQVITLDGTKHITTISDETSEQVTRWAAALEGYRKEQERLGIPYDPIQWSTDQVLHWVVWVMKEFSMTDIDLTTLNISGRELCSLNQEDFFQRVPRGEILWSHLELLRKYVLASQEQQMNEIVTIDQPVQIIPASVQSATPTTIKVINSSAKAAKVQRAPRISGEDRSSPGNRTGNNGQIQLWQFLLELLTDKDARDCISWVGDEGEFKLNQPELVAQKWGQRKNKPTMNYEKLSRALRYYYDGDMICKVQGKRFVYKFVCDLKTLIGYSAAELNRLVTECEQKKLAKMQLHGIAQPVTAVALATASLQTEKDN
# In short: as §1
# ERG = target: T4, ERG (Homo sapiens, UniProt P11308 1-479); details: protein: recombinant; tags: N-terminal GST; dsDNA, one strand shown
# T4 sequence: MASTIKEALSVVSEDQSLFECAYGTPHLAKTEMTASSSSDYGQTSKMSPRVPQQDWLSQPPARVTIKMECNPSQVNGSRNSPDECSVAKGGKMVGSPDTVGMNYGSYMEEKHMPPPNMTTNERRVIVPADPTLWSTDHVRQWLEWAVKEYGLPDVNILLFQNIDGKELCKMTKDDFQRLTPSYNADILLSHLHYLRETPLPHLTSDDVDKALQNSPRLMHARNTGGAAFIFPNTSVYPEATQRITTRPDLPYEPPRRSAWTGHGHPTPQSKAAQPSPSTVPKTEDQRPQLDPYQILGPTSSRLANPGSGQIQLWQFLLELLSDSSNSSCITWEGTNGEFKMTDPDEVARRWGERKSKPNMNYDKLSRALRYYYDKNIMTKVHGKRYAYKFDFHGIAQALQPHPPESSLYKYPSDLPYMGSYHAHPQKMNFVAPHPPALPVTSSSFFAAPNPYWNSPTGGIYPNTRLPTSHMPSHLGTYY
# In short: as §1
# ELF1 = ELF1 (Homo sapiens, UniProt P32519 1-619); details: protein: recombinant; tags: N-terminal GST; dsDNA, one strand shown
# Sequence of ELF1 (P32519 whole entry): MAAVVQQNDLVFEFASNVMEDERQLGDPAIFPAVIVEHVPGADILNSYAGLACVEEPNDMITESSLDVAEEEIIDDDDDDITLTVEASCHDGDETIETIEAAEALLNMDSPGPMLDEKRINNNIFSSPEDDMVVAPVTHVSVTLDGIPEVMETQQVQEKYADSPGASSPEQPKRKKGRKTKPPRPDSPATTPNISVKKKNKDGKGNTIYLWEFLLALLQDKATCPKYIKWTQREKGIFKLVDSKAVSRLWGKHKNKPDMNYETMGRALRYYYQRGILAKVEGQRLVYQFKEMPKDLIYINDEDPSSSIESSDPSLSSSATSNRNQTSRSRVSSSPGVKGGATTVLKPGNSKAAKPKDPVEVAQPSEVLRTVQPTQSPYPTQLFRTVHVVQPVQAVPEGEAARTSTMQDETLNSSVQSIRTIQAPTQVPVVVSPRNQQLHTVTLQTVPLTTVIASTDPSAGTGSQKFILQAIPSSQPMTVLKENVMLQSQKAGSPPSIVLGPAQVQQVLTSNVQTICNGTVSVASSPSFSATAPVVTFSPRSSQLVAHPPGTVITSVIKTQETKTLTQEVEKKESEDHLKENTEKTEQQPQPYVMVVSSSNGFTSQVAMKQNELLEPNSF
# In short: as §1
# EHF = target: T5, EHF (Homo sapiens, UniProt Q9NZC4 1-300); details: protein: recombinant; tags: N-terminal GST; dsDNA, one strand shown
# T5 sequence: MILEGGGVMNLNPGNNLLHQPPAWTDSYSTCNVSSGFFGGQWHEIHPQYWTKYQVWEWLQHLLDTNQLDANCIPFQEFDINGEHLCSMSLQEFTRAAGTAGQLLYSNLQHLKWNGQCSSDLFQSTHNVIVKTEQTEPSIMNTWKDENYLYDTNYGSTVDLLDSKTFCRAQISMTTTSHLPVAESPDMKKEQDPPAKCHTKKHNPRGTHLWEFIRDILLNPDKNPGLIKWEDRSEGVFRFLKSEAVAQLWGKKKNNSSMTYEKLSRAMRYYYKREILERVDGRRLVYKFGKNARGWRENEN
# In short: as §1
# SPI1 = SPI1 (Homo sapiens, UniProt P17947 1-270); details: protein: recombinant; tags: N-terminal GST; dsDNA, one strand shown
# In short: as §1
# SPIB = SPIB (Homo sapiens, UniProt Q01892 1-262); details: protein: recombinant; tags: N-terminal GST; dsDNA, one strand shown
# Sequence of SPIB (Q01892 whole entry): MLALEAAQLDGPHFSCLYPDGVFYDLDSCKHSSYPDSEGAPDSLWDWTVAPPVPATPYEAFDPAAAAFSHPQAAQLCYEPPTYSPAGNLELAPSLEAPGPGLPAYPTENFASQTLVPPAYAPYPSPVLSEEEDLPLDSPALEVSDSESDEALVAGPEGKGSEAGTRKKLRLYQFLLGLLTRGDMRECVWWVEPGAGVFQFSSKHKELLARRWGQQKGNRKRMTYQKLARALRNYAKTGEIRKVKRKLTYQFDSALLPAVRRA
# In short: as §1
# ELK3 = target: T6, ELK3 (Homo sapiens, UniProt P41970 1-407); details: protein: recombinant; tags: N-terminal GST; dsDNA, one strand shown
# T6 sequence: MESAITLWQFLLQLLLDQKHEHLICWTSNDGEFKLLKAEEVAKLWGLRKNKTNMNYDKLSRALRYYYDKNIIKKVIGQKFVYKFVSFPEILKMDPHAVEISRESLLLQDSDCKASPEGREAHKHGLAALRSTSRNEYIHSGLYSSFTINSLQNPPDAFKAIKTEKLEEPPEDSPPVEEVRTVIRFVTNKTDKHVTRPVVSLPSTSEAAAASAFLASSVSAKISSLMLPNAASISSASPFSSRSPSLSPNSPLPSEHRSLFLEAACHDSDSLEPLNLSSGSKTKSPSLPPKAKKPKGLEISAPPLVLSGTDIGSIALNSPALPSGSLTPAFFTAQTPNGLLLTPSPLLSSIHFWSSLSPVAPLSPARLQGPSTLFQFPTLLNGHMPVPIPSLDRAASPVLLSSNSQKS
# In short: as §1
# FEV = target: T7, FEV (Homo sapiens, UniProt Q99581 1-238); details: protein: recombinant; tags: N-terminal GST; dsDNA, one strand shown
# T7 sequence: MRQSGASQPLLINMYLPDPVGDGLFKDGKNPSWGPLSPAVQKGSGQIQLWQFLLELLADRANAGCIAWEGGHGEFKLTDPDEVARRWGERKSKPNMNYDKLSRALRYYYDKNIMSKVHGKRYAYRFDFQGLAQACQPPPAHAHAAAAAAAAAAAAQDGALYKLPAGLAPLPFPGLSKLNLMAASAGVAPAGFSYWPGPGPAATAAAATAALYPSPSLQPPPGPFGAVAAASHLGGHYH
# In short: as §1
# ETV5 = ETV5 (Homo sapiens, UniProt P41161 1-510); details: protein: recombinant; tags: N-terminal GST; dsDNA, one strand shown
# Sequence of ETV5 (P41161 whole entry): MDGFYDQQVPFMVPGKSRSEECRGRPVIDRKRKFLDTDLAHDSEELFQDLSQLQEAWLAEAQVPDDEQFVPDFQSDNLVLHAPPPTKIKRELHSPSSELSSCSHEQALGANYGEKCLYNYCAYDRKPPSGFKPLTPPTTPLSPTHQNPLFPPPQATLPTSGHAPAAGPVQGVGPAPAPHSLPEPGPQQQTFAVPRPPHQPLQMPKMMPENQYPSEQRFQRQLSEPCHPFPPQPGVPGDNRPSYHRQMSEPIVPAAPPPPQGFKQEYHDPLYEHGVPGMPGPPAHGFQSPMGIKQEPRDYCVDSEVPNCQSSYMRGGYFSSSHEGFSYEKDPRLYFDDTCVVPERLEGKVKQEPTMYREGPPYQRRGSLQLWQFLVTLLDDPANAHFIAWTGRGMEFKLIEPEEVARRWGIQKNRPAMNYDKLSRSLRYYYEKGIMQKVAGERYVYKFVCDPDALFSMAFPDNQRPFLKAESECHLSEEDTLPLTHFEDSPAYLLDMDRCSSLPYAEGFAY
# In short: as §1
# HSF1 = HSF1 (Homo sapiens, UniProt Q00613 1-529); details: protein: recombinant; tags: N-terminal GST; chain copies: 3; dsDNA, one strand shown
# Sequence of HSF1 (Q00613 whole entry): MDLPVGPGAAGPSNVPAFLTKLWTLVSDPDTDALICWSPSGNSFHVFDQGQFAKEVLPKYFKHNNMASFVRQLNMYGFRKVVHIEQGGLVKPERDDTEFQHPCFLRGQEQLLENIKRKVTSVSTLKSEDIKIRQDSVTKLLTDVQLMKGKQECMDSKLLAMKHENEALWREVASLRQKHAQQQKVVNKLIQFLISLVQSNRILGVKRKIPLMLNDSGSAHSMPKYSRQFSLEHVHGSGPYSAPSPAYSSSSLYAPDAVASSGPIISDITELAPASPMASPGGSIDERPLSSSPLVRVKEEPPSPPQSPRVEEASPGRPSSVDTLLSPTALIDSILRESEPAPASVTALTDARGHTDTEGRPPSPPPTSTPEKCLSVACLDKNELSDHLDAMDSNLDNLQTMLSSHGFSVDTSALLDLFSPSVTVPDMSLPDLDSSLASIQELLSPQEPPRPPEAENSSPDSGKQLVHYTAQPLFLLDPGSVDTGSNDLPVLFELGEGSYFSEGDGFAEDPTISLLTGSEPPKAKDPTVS
# In short: as §1
# SPIC = target: T8, SPIC (Homo sapiens, UniProt Q8N5J4 1-248); details: protein: recombinant; tags: N-terminal GST; dsDNA, one strand shown
# T8 sequence: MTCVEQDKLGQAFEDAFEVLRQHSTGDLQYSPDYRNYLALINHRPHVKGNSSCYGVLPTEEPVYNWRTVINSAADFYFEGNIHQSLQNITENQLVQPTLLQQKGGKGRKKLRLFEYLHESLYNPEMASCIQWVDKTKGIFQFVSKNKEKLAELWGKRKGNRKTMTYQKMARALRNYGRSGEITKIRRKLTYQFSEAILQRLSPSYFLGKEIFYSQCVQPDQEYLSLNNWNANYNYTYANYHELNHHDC
# In short: as §1
# ELF4 = ELF4 (Homo sapiens, UniProt Q99607 1-663); details: protein: recombinant; tags: N-terminal GST; dsDNA, one strand shown
# Sequence of ELF4 (Q99607 whole entry): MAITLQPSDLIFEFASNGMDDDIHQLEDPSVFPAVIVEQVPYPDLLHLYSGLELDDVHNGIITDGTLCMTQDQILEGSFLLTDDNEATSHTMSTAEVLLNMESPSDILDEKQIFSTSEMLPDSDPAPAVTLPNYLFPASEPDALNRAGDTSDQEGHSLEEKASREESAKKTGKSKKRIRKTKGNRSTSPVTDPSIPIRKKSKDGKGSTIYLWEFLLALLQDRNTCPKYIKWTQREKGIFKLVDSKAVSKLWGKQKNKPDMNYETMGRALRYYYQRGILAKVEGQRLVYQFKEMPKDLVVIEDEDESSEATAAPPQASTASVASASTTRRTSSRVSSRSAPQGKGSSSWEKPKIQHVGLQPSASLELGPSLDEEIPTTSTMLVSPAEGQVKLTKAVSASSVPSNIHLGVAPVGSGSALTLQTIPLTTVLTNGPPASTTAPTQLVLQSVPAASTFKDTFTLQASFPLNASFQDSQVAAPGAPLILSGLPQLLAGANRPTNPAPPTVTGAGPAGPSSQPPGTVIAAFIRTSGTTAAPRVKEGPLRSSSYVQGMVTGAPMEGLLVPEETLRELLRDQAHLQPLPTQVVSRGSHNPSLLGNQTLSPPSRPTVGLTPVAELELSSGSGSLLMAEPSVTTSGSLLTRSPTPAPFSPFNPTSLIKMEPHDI
# In short: as §1
# ELK4 = target: T9, ELK4 (Homo sapiens, UniProt P28324-2 1-405); details: protein: recombinant; tags: N-terminal GST; dsDNA, one strand shown
# T9 sequence: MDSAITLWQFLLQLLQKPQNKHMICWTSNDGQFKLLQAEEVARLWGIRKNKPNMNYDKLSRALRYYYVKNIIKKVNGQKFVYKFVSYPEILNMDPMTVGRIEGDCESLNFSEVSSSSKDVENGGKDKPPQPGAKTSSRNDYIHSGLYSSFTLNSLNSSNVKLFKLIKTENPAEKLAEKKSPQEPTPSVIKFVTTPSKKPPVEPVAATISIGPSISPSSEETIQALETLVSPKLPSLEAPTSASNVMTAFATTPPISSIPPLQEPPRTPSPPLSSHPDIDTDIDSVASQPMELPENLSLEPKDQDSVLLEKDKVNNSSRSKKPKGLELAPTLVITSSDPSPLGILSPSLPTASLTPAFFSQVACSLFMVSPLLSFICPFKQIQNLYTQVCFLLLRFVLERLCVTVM
# In short: as §1
# ETV2 = target: T10, ETV2 (Homo sapiens, UniProt O00321 1-342); details: protein: recombinant; tags: N-terminal GST; dsDNA, one strand shown
# T10 sequence: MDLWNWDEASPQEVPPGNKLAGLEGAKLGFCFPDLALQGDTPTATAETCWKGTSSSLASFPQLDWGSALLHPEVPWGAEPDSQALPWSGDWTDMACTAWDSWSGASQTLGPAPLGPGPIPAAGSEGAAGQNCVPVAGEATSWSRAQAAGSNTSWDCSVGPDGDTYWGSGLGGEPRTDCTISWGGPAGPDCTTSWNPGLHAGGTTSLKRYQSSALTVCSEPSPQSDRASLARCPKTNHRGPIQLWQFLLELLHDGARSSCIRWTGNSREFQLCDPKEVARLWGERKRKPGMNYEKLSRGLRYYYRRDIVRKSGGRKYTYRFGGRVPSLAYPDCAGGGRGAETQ
# In short: as §1
# ELF3 = target: T11, ELF3 (Homo sapiens, UniProt P78545 1-371); details: protein: recombinant; tags: N-terminal GST; dsDNA, one strand shown
# T11 sequence: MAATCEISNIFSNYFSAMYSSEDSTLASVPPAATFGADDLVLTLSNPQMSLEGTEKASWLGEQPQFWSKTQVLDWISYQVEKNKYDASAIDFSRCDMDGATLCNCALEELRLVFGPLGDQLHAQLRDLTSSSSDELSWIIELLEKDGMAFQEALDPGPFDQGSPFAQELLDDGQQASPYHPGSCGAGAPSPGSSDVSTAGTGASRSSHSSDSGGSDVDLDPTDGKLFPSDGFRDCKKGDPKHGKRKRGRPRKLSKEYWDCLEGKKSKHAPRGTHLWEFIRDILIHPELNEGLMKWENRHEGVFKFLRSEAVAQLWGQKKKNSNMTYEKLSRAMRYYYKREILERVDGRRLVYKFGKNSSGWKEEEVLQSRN
# In short: as §1
# ETV1 = ETV1 (Homo sapiens, UniProt P50549 1-477); details: protein: recombinant; tags: N-terminal GST; dsDNA, one strand shown
# Sequence of ETV1 (P50549 whole entry): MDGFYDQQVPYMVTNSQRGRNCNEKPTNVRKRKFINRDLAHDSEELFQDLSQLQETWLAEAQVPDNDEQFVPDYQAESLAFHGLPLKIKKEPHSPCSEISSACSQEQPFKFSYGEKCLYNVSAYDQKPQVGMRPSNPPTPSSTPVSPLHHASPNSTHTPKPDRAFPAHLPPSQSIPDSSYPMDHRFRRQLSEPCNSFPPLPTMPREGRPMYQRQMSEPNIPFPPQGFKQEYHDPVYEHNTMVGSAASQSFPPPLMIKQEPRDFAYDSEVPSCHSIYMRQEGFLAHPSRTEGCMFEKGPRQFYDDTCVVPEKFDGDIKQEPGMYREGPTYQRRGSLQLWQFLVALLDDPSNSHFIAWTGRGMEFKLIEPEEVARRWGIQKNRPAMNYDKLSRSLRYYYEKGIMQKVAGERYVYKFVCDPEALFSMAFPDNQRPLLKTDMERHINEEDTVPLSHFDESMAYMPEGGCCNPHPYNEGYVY
# In short: as §1
sequence,measurement,setting,value
CCTGCA,binding signal,FLI1,"1.28 fold enrichment (6-mer frequency, TF over GST control)"
same,binding signal,ELK1,"1.3 fold enrichment (6-mer frequency, TF over GST control)"
same,binding signal,GABPA,"1.19 fold enrichment (6-mer frequency, TF over GST control)"
same,binding signal,ERG,"1.23 fold enrichment (6-mer frequency, TF over GST control)"
same,binding signal,ELF1,"1.36 fold enrichment (6-mer frequency, TF over GST control)"
same,binding signal,EHF,"1.42 fold enrichment (6-mer frequency, TF over GST control)"
same,binding signal,SPI1,"1.17 fold enrichment (6-mer frequency, TF over GST control)"
same,binding signal,SPIB,"1.24 fold enrichment (6-mer frequency, TF over GST control)"
same,binding signal,ELK3,"1.23 fold enrichment (6-mer frequency, TF over GST control)"
same,binding signal,FEV,"1.26 fold enrichment (6-mer frequency, TF over GST control)"
same,binding signal,ETV5,"1.39 fold enrichment (6-mer frequency, TF over GST control)"
same,binding signal,HSF1,"1.11 fold enrichment (6-mer frequency, TF over GST control)"
same,binding signal,SPIC,"1.15 fold enrichment (6-mer frequency, TF over GST control)"
same,binding signal,ELF4,"1.3 fold enrichment (6-mer frequency, TF over GST control)"
same,binding signal,ELK4,"1.27 fold enrichment (6-mer frequency, TF over GST control)"
same,binding signal,ETV2,"1.22 fold enrichment (6-mer frequency, TF over GST control)"
same,binding signal,ELF3,"1.68 fold enrichment (6-mer frequency, TF over GST control)"
same,binding signal,ETV1,"1.28 fold enrichment (6-mer frequency, TF over GST control)"
